MCF10A rereplic: DNA re-replication induction in MCF 10a cells; Potency, µM (highest dose often 46.1 µM), for the others: top-dose activity, positive = re-replication, actives largely listed as activators; hit rate 2.9% among 350,000; MCF 10A DNA re-replication, Hoechst nuclear intensity, 48 h; further: % of control where 0% means no effect; nearly all actives have a fitted effect of over 50% in size
SW480 rereplic: inducers of DNA re-replication in SW480 colon cancer cells; Potency, µM (top dose mostly 46.1 µM), for the others: at the highest dose re-replication activation, actives largely listed as activators; hit rate 1.8% among 340,000; AID 624297; SW480 DNA re-replication, Hoechst DNA content imaging, 48 h; further: % of control where 0% means no effect; nearly all actives have a fitted effect of over 55% in size
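Image-based DNA-content assay: after two days of treatment, nuclei were labelled with the DNA dye Hoechst and imaged, and hits were compounds raising the count of nuclei showing high fluorescence intensity.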
ELG1 genotox: induces genotoxicity in HEK293T cells with luciferase-tagged ELG1 | HEK293T ELG1-luciferase reporter, luminescence, 16 h | Potency, µM (top dose mostly 46 µM), without a hit: at the top dose activity change, positive = activation, hits mostly activators | hit rate 1.3% among 330,000 | AID 504466; further: % of control where 0% means no effect; nearly all actives have a fitted effect of over 60% in size
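DMSO vehicle served as control against compound-treated ELG1-luciferase HEK293T cells; exposure lasted 16 hr at 37 °C and 5% CO2, followed by ONE-Glo luminescence detection after 30 min.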
A-T KAP1 phos: potential ataxia-telangiectasia treatment; F2112 A-T fibroblasts, KAP-1 phosphorylation AlphaLISA; neocarzinostatin DNA damage 30 min before lysis; Potency, µM (highest dose often 57.5 µM), for the others: top-dose activation, hits mostly activators; hit rate 0.19% among 320,000; AID 485349; further: % of control where 0% means no effect; nearly all actives have a fitted effect of over 45% in size
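ATM-like activity read as KAP-1 phosphorylation via AlphaLISA donor/acceptor antibody pairs after lysis and 6 hr at 25C. Cells were ATM-null patient fibroblasts (F2112, hTERT), dosed 60 min, then exposed to the DSB inducer NCS for 30 min.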
ELG1 repair inh: blocks ELG1-dependent DNA repair in HEK293T cells. HEK293T ELG1-luciferase reporter, luminescence, 16 h; DNA damage induced by 5-fluorouridine. Potency, µM (top dose mostly 46.1 µM), without a hit: at the highest dose activity change, negative = inhibition, actives largely listed as inhibitors. hit rate 2.3% among 330,000. AID 504467; further: on the % scale 0 is the no-effect control and ±100 the full control effect; nearly all actives have a fitted effect of over 55% in size
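HEK293T cells expressing luciferase-tagged ELG1 (2,000/well) received 5-Fluorouridine plus compound or DMSO for 16 hr at 37 °C. Luciferase was read by ONE-Glo luminescence after 30 min at room temperature.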
p53 reactivator: re-activators of mutant p53. H1299 p53-A138V BP100-luciferase reporter, luminescence, 24 h. Potency, µM (series often up to 92.2 µM), for the others: at the top dose activity change, positive = activation, actives largely listed as activators. hit rate 0.063% among 320,000; further: % of control where 0% means no effect; nearly all actives have a fitted effect of over 45% in size
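p53-null H1299 cells stably carrying temperature-sensitive p53-A138V and a BP100-luciferase reporter were pinned with compounds (4-point, 1:5 series) and held 24 hrs at 37 deg C. Luminescence was read 10 min after detection reagent.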
* hit, by the source's call; u = inconclusive; x = not tested or not shown; [ ] = another dose, or the depositor's remark. In the library only some 7.1% were active in any assay of this set; here they are far more common. The call rests on the fitted dose curve; in most records, active means well fitted curve in the direction sought with a large enough effect; inconclusive means small, poorly fitted or top-dose-only effect, or another doubt; inactive means no such curve, though single readings can be large; an effect the other way counts as inactive or inconclusive. Potency means the concentration at half of the fitted maximal effect.

SMILES	MCF10A rereplic	SW480 rereplic	ELG1 genotox	A-T KAP1 phos	ELG1 repair inh	p53 reactivator
COc1ccc([N+](=O)[O-])cc1/C=N/NC(=O)c1nonc1N	16µM*	18µM*	-2%	-2%	4%	-1%
Cc1cccc(N(Cc2ccccc2)C(=O)CCl)c1	u	21%	-2%	2%	-10%	-11%
Cc1ccc(S(=O)(=O)NCC(c2ccc3c(c2)OCO3)N2CCN(c3ccccc3)CC2)cc1 (configuration not stated)	u	-1%	-5%	4%	0%	4%
CCOC(=O)C1CCN(C(=O)c2cc3ccc(OC)cc3[nH]2)CC1	3%	-3%	8%	-3%	u	u
COc1ccc(C2CC(c3cccs3)=NN2C(=O)c2ccccc2)cc1OC (configuration not stated)	1%	2%	2%	4%	0%	-2%
CCOC(=O)c1cnc2ccc(OCC)cc2c1NCc1ccccc1	21µM*	-2%	-2%	-3%	u	-2%
CN(c1ccccc1)S(=O)(=O)c1cccc(NC(=O)c2ccc3ncsc3c2)c1	53%	-4%	-10%	-4%	15µM*	-4%
O=C(c1ccco1)N1CCCN(C(=O)c2ccco2)CC1	6%	-13%	11%	4%	0%	-1%
CCNC(=S)N(Cc1ccco1)Cc1cc2cc3c(cc2[nH]c1=O)OCCO3	2%	-4%	1%	-4%	u	-3%
COc1ccc(/C=C(\C#N)c2nc3ccccc3[nH]2)cc1O	u	u	u	-7%	u	15%
CCOC(=O)c1cccc(S(=O)(=O)N(CCO)Cc2cc3cc(OC)ccc3[nH]c2=O)c1	u	2%	-4%	0%	u	4%
COc1ccccc1CNC(=O)CN(C)S(=O)(=O)c1cccc2cccnc12	10%	-12%	-4%	2%	-17%	-3%
CSc1nnc(CSCc2ccc(Cl)cc2Cl)n1-c1ccccc1	11µM*	19%	-3%	9%	-6%	0%
CCCCC(=O)N(c1ccc(OCC)cc1)C1C=CS(=O)(=O)C1 (configuration not stated)	13µM*	1%	1%	5%	17%	-9%
CC(C)C[C@H](NC(=O)N1CCCCCC1)C(=O)O	-4%	-4%	1%	-12%	0%	3%
COc1ccc2c(c1)[nH]c1c(=O)n(Cc3ccccn3)cnc12	1%	-8%	26%	-2%	u	2%
Cc1ccc2nc(SCC(=O)N3CCCC3)[nH]c2c1	2%	-5%	3.7µM*	4%	u	7%
c1ccc(-c2noc(-c3cccc4ccccc34)n2)cc1	8%	0%	u	u	u	u
CC(NCc1cccnc1)c1ccccc1 (configuration not stated)	3%	u	0%	1%	8%	x
O=C(O)CN1C(=O)/C(=C\c2cc(Br)ccc2OCc2ccccc2F)SC1=S	18µM*	-22%	1%	14%	-1%	-1%
CC(C)(C)C1=NN(c2ccc([N+](=O)[O-])cc2)C(c2ccccc2)C1 (configuration not stated)	19%	7%	-1%	1%	-6%	10%
CCN(CC)S(=O)(=O)c1ccc(/C=C/C(=O)OCC(=O)Nc2cccnc2Cl)cc1	-6%	-34%	-3%	-8%	1%	3%
S=C(Nc1ccc2nsnc2c1)NC1CCCCC1	-37%	6%	-2%	13%	u	u
CSc1ccc(/C=N/NC(=O)c2ccccc2Cl)cc1	23µM*	u	u	1%	u	0%
CC(=O)c1cccc(NC(=O)c2cnn3ccccc23)c1	-9%	-3%	12µM*	5%	u	u
SMILES	MCF10A rereplic	SW480 rereplic	ELG1 genotox	A-T KAP1 phos	ELG1 repair inh	p53 reactivator
Cc1ccc(N2CCN(C(=O)c3ccccc3F)CC2)c(C)c1	17%	1%	u	18%	-26%	-2%
CC1CC2OC(=O)C3(C)CCCC(C)(C23)C1(O)CCc1ccoc1 (configuration not stated)	-5%	-3%	-4%	3%	15µM*	1%
Cc1ccnc(NC(=O)CCCOc2cc(=O)n(C)c3ccccc23)c1	15µM*	7.3µM*	-8%	9%	u	u
O=C(CC1C(=O)NCCN1Cc1ccccc1C(F)(F)F)NCCN1CCCCC1=O (configuration not stated)	3%	-16%	0%	-4%	18%	3%
Cc1ccc(-c2cc(=O)c3cc(F)ccc3[nH]2)cc1	u	0%	12%	16%	25%	u
Cc1nn(CC(=O)NCc2ccc(-n3cccn3)cc2)c(C)c1[N+](=O)[O-]	0%	0.52µM*	-3%	0%	-13%	-10%
COc1ccc(-c2cc(=Nc3ccc(C)cc3)c3ccccc3o2)cc1	3%	12%	-9%	1%	u	2%
O=C(CC1SC(N2CCCC2)=NC1=O)Nc1ccc(C(=O)NCc2ccc(F)cc2)cc1 (configuration not stated)	-6%	-23%	0%	9%	15%	-2%
CCOc1ccc(NC(=O)CN(C)C(=O)CSCc2ccc(C)cc2)cc1OCC	u	21%	-15%	-19%	7.3µM*	-3%
COc1ccc(O)c(/C=N/Nc2nc(Nc3ccccc3)nc(-n3nc(C)cc3C)n2)c1	u	u	-10%	26%	2.6µM*	15%
CC1CCN(Cc2nnnn2CCCC(=O)NC(c2ccccn2)C(F)(F)F)CC1 (configuration not stated)	21µM*	3%	2%	-14%	-12%	-4%
Fc1ccc(C2CC(c3ccco3)=NN2c2ccccc2)cc1 (configuration not stated)	0.92µM*	21µM*	1%	u	-3%	23%
O=C(COc1ccc2cc(Br)ccc2c1Br)N1CCOCC1	3%	u	0%	4%	17%	-3%
CCCc1nc2ccc(NC(=O)c3ccco3)cc2c(=O)n1Cc1ccccc1Cl	20%	-14%[9.22 µM]	0%	1%	18µM*	-3%
Oc1c(Cl)cc(CN2CCOCC2)c2cccnc12	12µM*	u	-6%	2%	u	-33%
O=C1C(Cl)=C(NS(=O)(=O)c2ccc([N+](=O)[O-])cc2)C(=O)c2ccccc21	3%	7%	-17%	20%	18µM*	-17%
CC(C)CC(=O)Nc1cc2c3c(c1)C(C)C(=O)N3CCC2 (configuration not stated)	-2%	2%	6%	0%	u	8%
COc1ccc(OCC(=O)Nc2ccccc2N2CCCCC2)cc1	3.3µM*	12µM*	-12%	11%	u	-12%
